Compound activity deposited in PubChem by National Center for Advancing Translational Sciences (NCATS).
Only some compounds are listed: those with a hit (about 19% of all), similar ones and a draw of the others.
Shiga inhibitor = Shiga toxin inhibition; Vero cells, Shiga toxin protein synthesis inhibition reporter; inhibition, % at 38.7 µM; actives 9.2% (n = 290,000); in the data active = inhibition mostly above about 28%, no sharp cut-off; inactive = mostly below about 43%
Pf growth 96h = P. falciparum growth inhibition at 96 hour, primary screen for plastid delayed-death inhibitors; P. falciparum luciferase reporter growth, 96 h; Potency, µM (doses to about 28.7 µM), actives largely listed as inhibitors; actives 6.9% (n = 320,000)
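Readout is luminescence from an integrated firefly luciferase in P. falciparum. Red cells, 2% hematocrit and 0.05% parasitemia final, were cultured with compound through two parasite generations (96 hours) at 37 C, 5% CO2.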
CHX counter = counter-screen for Shiga toxin inhibitors: cycloheximide protein synthesis inhibition. actives 12% (n = 300,000). max response, %. cell reporter, cycloheximide protein synthesis inhibition counterscreen; in the data active = max response mostly above about 13%, no sharp cut-off; inactive = mostly below about 14%; also: read at 38.3 µM for the half of the compounds with a filed dose
Marburg entry inh = inhibitors of Marburg virus binding or cell entry | Potency, µM (doses to about 37.8 µM), most hits filed as inhibitors | AID 540276 | Marburg virus pseudotyped entry inhibition, cell reporter | actives 1.8% (n = 300,000); calls by dose curve; tested in HEK293 cells
Pf growth 48h = P. falciparum growth inhibition at 48 hours (one generation) | P. falciparum luciferase growth in erythrocytes, 48 h | Potency, µM (top dose mostly 28.7 µM), most hits filed as inhibitors | actives 5.9% (n = 310,000)
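Luciferase-expressing P. falciparum in infected erythrocytes (2% hematocrit, 0.1% parasitemia final) in RPMI 1640/0.5% Albumax were exposed to compound for 48 hours at 37 C, 5% CO2; growth read as luminescence.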
LASV entry inh = inhibitors of Lassa virus binding or cell entry; Lassa virus pseudotype entry inhibition, cell reporter; Potency, µM (highest dose often 37.9 µM), actives largely listed as inhibitors; actives 1.2% (n = 300,000); AID 540256; calls by dose curve; tested in HEK293 cells; also: nearly all actives have a fitted effect of over 50% in size
A number is an active result. Unless noted, calls follow the shape of the dose curve; as a rule, active = well fitted inhibition curve with a large enough effect; inconclusive = small, poorly fitted or top-dose-only effect, or another doubt; inactive = no such curve, though single readings can be large or run the other way.

`Cc1cc(C)n(CC(=O)NNC(=O)c2ccc(S(C)(=O)=O)cc2)n1` gave Marburg entry inh inactive and LASV entry inh inactive.
COc1ccc(-c2csc(NC(=O)C3CCCCN3S(=O)(=O)c3ccccc3)n2)cc1 (centres undefined) was read as Shiga inhibitor inactive, Pf growth 96h 7.4µM, CHX counter inactive, Marburg entry inh inconclusive, Pf growth 48h inconclusive and LASV entry inh 16µM.
COC(=O)N/N=C/c1ccccc1OCc1ccccc1 was read as Shiga inhibitor inactive, Pf growth 96h inactive, CHX counter inactive, Marburg entry inh inactive, Pf growth 48h inactive and LASV entry inh inactive.
For C/C(=N\NS(=O)(=O)c1ccccc1)c1ccc2c(c1)OCCO2 the results were Shiga inhibitor inactive, Pf growth 96h inactive, CHX counter inactive, Marburg entry inh inconclusive, Pf growth 48h inactive and LASV entry inh inactive.
`Cc1cc(C)nc(NS(=O)(=O)c2ccc(NC(=O)Cc3ccccc3)cc2)n1` gave Shiga inhibitor inactive, Pf growth 96h 13µM, CHX counter inactive, Marburg entry inh inactive, Pf growth 48h inactive and LASV entry inh inactive.
O=C(Nc1ccc(Cl)cn1)c1cccc(S(=O)(=O)N2CCCCC2)c1 was read as Shiga inhibitor inactive, Pf growth 96h inactive, CHX counter inactive, Marburg entry inh inactive, Pf growth 48h inconclusive and LASV entry inh inactive.
For COc1ccc(S(=O)(=O)N2CCCC2CNC(=O)C(=O)Nc2ccc(C)cc2)cc1 (centres undefined) the results were Pf growth 96h inconclusive, Marburg entry inh inconclusive, Pf growth 48h inactive and LASV entry inh inconclusive.
`O=C(NCC1(N2CCCCC2)CCCCC1)c1cccc(NS(=O)(=O)c2ccccc2)c1` gave Pf growth 96h inconclusive, Marburg entry inh inconclusive, Pf growth 48h inconclusive and LASV entry inh inactive.
Screening COCCNC(=O)CSc1nc(-c2ccccc2)c(-c2ccccc2)o1 returned Shiga inhibitor inactive, CHX counter inactive, Marburg entry inh inactive, Pf growth 48h 8.28µM and LASV entry inh inactive.
`Cn1c(-c2ccc3c(c2)OCO3)cnc1NCc1ccccc1` gave Shiga inhibitor inactive, Pf growth 96h inactive, CHX counter 39, Marburg entry inh inconclusive, Pf growth 48h inactive and LASV entry inh inactive.
Screening c1ccc(Cn2c3ccccc3c3nnc(SCCN4CCCCC4)nc32)cc1 returned Shiga inhibitor inactive, Pf growth 96h inconclusive, CHX counter inactive, Marburg entry inh inactive, Pf growth 48h 9.3µM and LASV entry inh inactive.
COc1ccc(/C=C(/NC(=O)c2ccccc2OC)C(=O)Nc2ccc(C(=O)O)cc2)cc1 was read as Shiga inhibitor inactive, Pf growth 96h 9.3µM, CHX counter inactive, Marburg entry inh inconclusive, Pf growth 48h inactive and LASV entry inh inactive.
For COc1ccc(NC(=O)c2ccc(NC(=O)c3nc4nc(C)cc(C)n4n3)cc2)cc1 the results were Pf growth 96h inconclusive, Marburg entry inh inconclusive, Pf growth 48h inactive and LASV entry inh inactive.
Screening Cc1onc(-c2ccccc2)c1C(=O)Nc1cc(C(F)(F)F)ccc1N1CCOCC1 returned Shiga inhibitor inactive, Pf growth 96h inactive, CHX counter inactive, Marburg entry inh inconclusive and LASV entry inh inconclusive.
For Cc1csc(NC(=O)C(NC(=O)c2ccccc2F)C(C)C)n1 (centres undefined) the results were Shiga inhibitor inactive, Pf growth 96h inactive, CHX counter inactive, Marburg entry inh inactive, Pf growth 48h inactive and LASV entry inh inactive.
For CC(C)(C)NCC(O)(c1ccc(Cl)cc1)c1ccc(Cl)cc1 the results were Shiga inhibitor inactive, Pf growth 96h inconclusive, CHX counter inactive, Marburg entry inh 3.16µM, Pf growth 48h inconclusive and LASV entry inh inconclusive.
Screening O=C(CC1COc2ccccc2O1)NCc1ccccc1 (centres undefined) returned Shiga inhibitor inactive, CHX counter inactive, Marburg entry inh inconclusive, Pf growth 48h inactive and LASV entry inh inactive.
For O=C1c2ccccc2-c2nc3ccccc3n21 the results were Shiga inhibitor inactive, Pf growth 96h inactive, CHX counter inactive, Marburg entry inh inconclusive, Pf growth 48h inactive and LASV entry inh inactive.
`O=C(NCCCCNC(=O)c1ccc(Br)cc1)c1ccc(Br)cc1` gave Shiga inhibitor inactive, Pf growth 96h inactive, CHX counter inactive, Marburg entry inh inactive, Pf growth 48h inactive and LASV entry inh inactive.
Cc1cccc(CN2CCN(C(=O)c3cccc4ccccc34)CC2)c1 was read as Pf growth 96h inconclusive, CHX counter inactive, Marburg entry inh inconclusive, Pf growth 48h inactive and LASV entry inh inactive.
Screening COC(=O)C1=C(N)Oc2cc(C)n(CCCn3ccnc3)c(=O)c2C1c1cccc(Cl)c1 (centres undefined) returned Shiga inhibitor inactive, CHX counter inactive, Marburg entry inh inactive, Pf growth 48h 5.9µM and LASV entry inh inactive.
For CCOC(=O)c1csc(NC(=O)c2cc3ccccc3o2)n1 the results were Shiga inhibitor 75, Pf growth 96h inactive, CHX counter 55 and Pf growth 48h inactive.
Screening Cc1cccc2nc(COc3ccc(-c4ccccc4)cc3)cn12 returned Shiga inhibitor 85, Pf growth 96h inactive, CHX counter 43 and Pf growth 48h inactive.
Screening COc1ccc2oc(=N)c(C(=O)Nc3ccccc3Cl)cc2c1 returned Shiga inhibitor 49, Pf growth 96h inactive, CHX counter 39 and Pf growth 48h inactive.
CCN1C(=O)c2ccccc2S(=O)c2ccc(C(=O)NCCN(CC(C)C)CC(C)C)cc21 (centres undefined) was read as Shiga inhibitor inactive, Pf growth 96h inactive, CHX counter inactive, Marburg entry inh inconclusive, Pf growth 48h 12µM and LASV entry inh inconclusive.
For CCc1ccccc1NC(=O)c1cc2ncc(Br)cn2n1 the results were Shiga inhibitor inactive, Pf growth 96h inconclusive, CHX counter inactive, Marburg entry inh inactive and LASV entry inh inactive.
`Cc1cc(NC(=O)CCC(=O)N(c2ccc(F)cc2)C(C(=O)NC2CCCC2)c2ccccc2)no1` (centres undefined) gave Shiga inhibitor inactive, Pf growth 96h inconclusive, CHX counter inactive, Marburg entry inh inconclusive, Pf growth 48h inconclusive and LASV entry inh inactive.
CC(=O)N1CCc2cc(S(=O)(=O)NCCC(=O)Nc3ccc4c(c3)OCCO4)ccc21 was read as Shiga inhibitor inactive, Pf growth 96h inconclusive, CHX counter 30, Marburg entry inh inactive, Pf growth 48h inactive and LASV entry inh inconclusive.
`Cn1ccnc1SCC(=O)c1cccc(Br)c1` gave Shiga inhibitor inactive, Pf growth 96h inactive, CHX counter 27, Marburg entry inh inactive and LASV entry inh inactive.
O=C1c2cccc3cc([N+](=O)[O-])cc(c23)C(=O)N1/N=C/c1ccc(O)cc1O was read as Shiga inhibitor inactive, Pf growth 96h inconclusive, CHX counter inactive, Marburg entry inh inactive, Pf growth 48h 12µM and LASV entry inh inconclusive.
`CN(C)CCn1cnc2c(c1=N)C(c1ccccc1)c1ccc3ccccc3c1O2` (centres undefined) gave Shiga inhibitor inactive, Pf growth 96h 5.2µM, CHX counter inactive and Pf growth 48h 5.2µM.
`COc1ccc(C(=O)Nc2ccc(Cl)c(Cl)c2)c(OC)n1` gave Shiga inhibitor 45, Pf growth 96h inactive, CHX counter 21, Marburg entry inh inconclusive, Pf growth 48h inactive and LASV entry inh inconclusive.
